From the supplement of paper PMC10849652
About 7,900 targets were measured; listed, in parts, are those with a hit and a random draw of the rest. About 0.6% of all pairs of compound and target were hits.

Legend:
Assay in all cases: log2 fold change, soluble protein after heating vs DMSO (PISA); higher = thermal stabilisation; K562 cells, 10 uM, 30 min; active = over 0.2 and 3.5 SD of the protein, either way, in both replicates (recomputed)
[1] = compound: C1CCN(C1)C(=O)NC2=CC=CC(=C2)NC3=NC=C(C(=N3)NCCC4=CN=CN4)Br
Summary of the method: (§1)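 K562 cells at 2×10^6 cells/mL were exposed to 10 μM compound for 30 min, then aliquots were heated for 3 min across 48°C-58°C, pooled, and extracted in PBS containing 0.5% NP-40 at 4°C. The supernatant after 21,000xg for 90 min was taken as soluble protein and measured by TMTpro 16plex LC-MS/MS with channel sums equalised. Thermal stability is reported relative to control samples, with values from duplicates. Fold changes are given on a log2 scale.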

[2] = compound: C1CN(CCC1(CC2=CC=C(C=C2)Cl)N)C3=NC=NC4=C3C=CN4
Summary of the method: as §1

[3] = compound: CC1=C(C2=C(C=C1)C(=O)C3=CC=CC=C3N2CCCN)C
Summary of the method: as §1

[4] = compound: C1=CC2=NC=CN=C2C=C1/C=C/3\C(=O)NC(=O)S3
Summary of the method: as §1

[5] = compound: C1=CC=C(C=C1)C2=NC(=C(N2)C3=CC=NC=C3)C4=CC(=C(C=C4)Cl)O
Summary of the method: as §1

ibrutinib = compound: C=CC(=O)N1CCC[C@@H](n2nc(-c3ccc(Oc4ccccc4)cc3)c3c(N)ncnc32)C1 [ibrutinib]
Summary of the method: as §1

ralimetinib = compound: CC(C)(C)Cn1c(N)nc2ccc(-c3[nH]c(C(C)(C)C)nc3-c3ccc(F)cc3)nc21 [ralimetinib]
Summary of the method: as §1

[6] = compound: CC(C)C[C@@H](C=O)NC(=O)[C@H](CC(C)C)NC(=O)[C@H](CC(C)C)NC(=O)OCc1ccccc1
Summary of the method: as §1

erlotinib = compound: C#Cc1cccc(Nc2ncnc3cc(OCCOC)c(OCCOC)cc23)c1 [erlotinib]
Summary of the method: as §1

[7] = compound: C1=CC(=C(C=C1Cl)C2=NC3=NC=CN=C3C(=N2)NC4=CC=NC=C4)F
Summary of the method: as §1

[8] = compound: C1=CC(=CC=C1C2=NC3=C(N2)C=C(C=C3)C(=O)N)OC4=CC=C(C=C4)Cl
Summary of the method: as §1

[9] = compound: CC(C)(O)CC(=O)NCCn1ccc2ncnc(Nc3ccc(Oc4cccc(C(F)(F)F)c4)c(Cl)c3)c21
Summary of the method: as §1

[10] = compound: CC(C)C1=C2N=C(C=C(N2N=C1)NCC3=CC=CC=C3)NCCCCCCN
Summary of the method: as §1

[11] = compound: CC1=C(C(CC(=O)N1)C2=CC=C(C=C2)C(F)(F)F)C(=O)NC3=C(C=C4C(=C3)C=NN4)F
Summary of the method: as §1

[12] = compound: C/C(=N\NC(=O)C1=CC(=CC=C1)S(=O)(=O)N2CCOCC2)/C3=C(C=CC(=C3)Cl)O
Summary of the method: as §1

[13] = compound: C1=CC2=C(C=CC(=C2)/C=C\3/C(=O)NC(=NCC4=CC=CS4)S3)N=C1
Summary of the method: as §1

[14] = compound: C1=CC=C2C(=C1)C3=NNC4=CC=CC(=C43)C2=O
Summary of the method: as §1

IRAK-1-4 Inhibitor I = compound: C1COCCN1CCN2C3=CC=CC=C3N=C2NC(=O)C4=CC(=CC=C4)[N+](=O)[O-] [IRAK-1-4 Inhibitor I]
Summary of the method: as §1

[15] = compound: CC(=O)c1cnc2ccc(-c3cc(Cl)c(O)c(Cl)c3)nc2c1N[C@H]1CC[C@H](CN(C)C)CC1
Summary of the method: as §1

pinometostat = compound: CC(C)N(C[C@H]1O[C@@H](n2cnc3c(N)ncnc32)[C@H](O)[C@@H]1O)[C@H]1C[C@@H](CCc2nc3cc(C(C)(C)C)ccc3[nH]2)C1 [pinometostat]
Summary of the method: as §1

Measured: log2 fold change

AP2S1 (UniProt M0QZ21)
inactive: [1] -0.625 | [2] 0.21 | [3] 0.139

ADD2 isoform 9 (UniProt P35612)
inactive: [4] -0.025 | [5] 0.203 | ibrutinib -0.098 | ralimetinib 0.145 | [6] -0.103

ACSL6 isoform 1 (UniProt Q9UKU0)
Sequence of UniProt Q9UKU0 (Q9UKU0 whole entry, looked up): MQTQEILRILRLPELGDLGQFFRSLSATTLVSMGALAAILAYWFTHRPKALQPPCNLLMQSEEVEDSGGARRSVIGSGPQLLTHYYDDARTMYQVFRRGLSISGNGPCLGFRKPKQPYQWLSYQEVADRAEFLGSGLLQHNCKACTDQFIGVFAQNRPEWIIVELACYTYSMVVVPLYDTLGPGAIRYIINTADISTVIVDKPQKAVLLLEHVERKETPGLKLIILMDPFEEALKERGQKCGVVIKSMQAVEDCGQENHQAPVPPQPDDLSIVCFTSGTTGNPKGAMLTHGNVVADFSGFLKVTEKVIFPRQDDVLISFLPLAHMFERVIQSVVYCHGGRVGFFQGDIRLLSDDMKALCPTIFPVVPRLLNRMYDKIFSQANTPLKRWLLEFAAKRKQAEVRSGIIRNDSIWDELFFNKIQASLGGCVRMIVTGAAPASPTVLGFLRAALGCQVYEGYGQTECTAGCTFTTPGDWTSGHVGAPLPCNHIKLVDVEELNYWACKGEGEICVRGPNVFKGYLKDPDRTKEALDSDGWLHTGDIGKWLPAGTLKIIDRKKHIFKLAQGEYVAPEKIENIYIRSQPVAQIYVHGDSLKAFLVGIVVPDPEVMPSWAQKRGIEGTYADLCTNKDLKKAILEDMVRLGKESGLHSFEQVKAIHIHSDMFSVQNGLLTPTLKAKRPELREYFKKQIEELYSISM
inactive: erlotinib -0.066 | [7] 0.02 | [8] 0.025 | [4] -0.083 | [5] -0.061 | [1] -0.03 | [2] 0.04 | ibrutinib 0.043 | ralimetinib -0.001 | [9] 0.222 | [10] -0.21 | [6] 0.027 | [11] -0.109 | [3] 0.012

ATXN7L3 isoform 2 (UniProt Q14CW9)
Sequence of UniProt Q14CW9 (Q14CW9 whole entry, looked up): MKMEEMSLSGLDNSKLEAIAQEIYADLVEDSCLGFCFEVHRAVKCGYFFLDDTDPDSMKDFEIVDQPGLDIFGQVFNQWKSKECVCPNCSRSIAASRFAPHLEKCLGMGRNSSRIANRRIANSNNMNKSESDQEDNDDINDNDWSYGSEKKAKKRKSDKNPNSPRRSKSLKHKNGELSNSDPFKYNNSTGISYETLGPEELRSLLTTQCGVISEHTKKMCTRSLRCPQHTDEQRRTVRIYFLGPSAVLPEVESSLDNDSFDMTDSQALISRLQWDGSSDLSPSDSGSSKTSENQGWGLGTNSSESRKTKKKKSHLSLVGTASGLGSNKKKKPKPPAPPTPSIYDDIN
inactive: erlotinib 0.069 | [12] -0.31 | [8] 0.071 | [13] 0.025 | [4] 0.159 | [5] -0.122 | [14] -0.037 | IRAK-1-4 Inhibitor I 0.114 | ibrutinib 0.147 | [15] 0.027 | ralimetinib 0.036 | [10] 0.066 | [6] -0.053 | pinometostat 0.093 | [11] 0.018

ADPRH (UniProt P54922)
Sequence of UniProt P54922 (P54922 whole entry, looked up): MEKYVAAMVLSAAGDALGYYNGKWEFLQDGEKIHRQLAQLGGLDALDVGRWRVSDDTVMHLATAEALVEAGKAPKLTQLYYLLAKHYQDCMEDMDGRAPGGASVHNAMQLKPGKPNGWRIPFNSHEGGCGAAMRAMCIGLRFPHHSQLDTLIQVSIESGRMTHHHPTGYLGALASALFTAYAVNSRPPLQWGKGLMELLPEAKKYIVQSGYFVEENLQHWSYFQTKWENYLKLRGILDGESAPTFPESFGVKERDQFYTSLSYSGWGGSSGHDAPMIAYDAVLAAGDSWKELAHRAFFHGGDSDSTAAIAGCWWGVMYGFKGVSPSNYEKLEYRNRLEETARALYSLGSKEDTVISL
inactive: erlotinib -0.021 | [7] -0.047 | [8] -0.047 | [4] 0.008 | [5] -0.011 | [1] 0.141 | [2] -0.065 | IRAK-1-4 Inhibitor I 0.056 | ibrutinib 0.001 | ralimetinib -0.003 | [9] -0.084 | [10] 0.107 | [6] -0.033 | pinometostat 0.021 | [11] -0.032 | [3] 0.037

BDH2 (UniProt Q9BUT1)
inactive: erlotinib -0.003 | [12] 0.204 | [8] 0.184 | [13] -0.031 | [4] -0.005 | [5] 0.085 | [14] 0.103 | IRAK-1-4 Inhibitor I -0.009 | ibrutinib 0.041 | [15] -0.073 | ralimetinib -0.059 | [10] 0.183 | [6] 0.001 | pinometostat 0.004

ABITRAM (UniProt Q9NX38)
Sequence of UniProt Q9NX38 (Q9NX38 whole entry, looked up): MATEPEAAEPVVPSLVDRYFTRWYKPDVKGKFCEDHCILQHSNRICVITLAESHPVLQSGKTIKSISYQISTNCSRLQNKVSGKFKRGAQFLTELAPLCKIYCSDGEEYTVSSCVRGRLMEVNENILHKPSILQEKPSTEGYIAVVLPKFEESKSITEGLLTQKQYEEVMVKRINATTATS
inactive: [12] 0.084 | [7] 0.029 | [13] 0.018 | [4] 0.023 | [5] -0.05 | [14] 0.034 | [1] -0.037 | [2] 0.018 | IRAK-1-4 Inhibitor I 0.041 | ibrutinib 0.005 | [15] -0.073 | ralimetinib -0.088 | [9] -0.008 | [6] 0.016 | pinometostat -0.025 | [11] 0.049 | [3] 0.001

BRAF, A0A2R8Y8E0
inactive: erlotinib 0.073 | [12] 0.15 | [8] 0.083 | [13] -0.248 | [14] -0.047 | [1] -0.235 | [2] -0.26 | IRAK-1-4 Inhibitor I 0.055 | [15] 0.156 | ralimetinib 0.059 | [10] -0.188 | [6] 0.067 | pinometostat -0.04 | [11] 0.149 | [3] 0.078
active: [5] -0.987

ALDH2 isoform 2 (UniProt P05091)
inactive: [12] -0.197 | [7] -0.106 | [13] 0.6 | [4] 0.07 | [5] -0.263 | [14] 0.131 | [1] 0.208 | [2] 0.032 | ibrutinib -0.1 | [15] -0.133 | ralimetinib -0.18 | [9] 0.029 | [6] 0.063 | [3] 0.087

APH1A (UniProt Q96BI3)
Sequence of UniProt Q96BI3 (Q96BI3 whole entry, looked up): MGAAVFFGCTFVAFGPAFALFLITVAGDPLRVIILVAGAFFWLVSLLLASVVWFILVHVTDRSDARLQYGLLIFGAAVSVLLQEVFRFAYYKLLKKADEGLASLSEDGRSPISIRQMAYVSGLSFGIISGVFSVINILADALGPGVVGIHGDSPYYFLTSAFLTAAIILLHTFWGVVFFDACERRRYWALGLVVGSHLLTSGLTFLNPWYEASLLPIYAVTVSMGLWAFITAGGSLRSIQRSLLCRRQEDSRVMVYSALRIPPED
inactive: erlotinib 0 | [12] -0.046 | [8] 0.052 | [13] 0.073 | [4] 0.048 | [14] -0.09 | [1] -0.188 | [2] 0.071 | IRAK-1-4 Inhibitor I 0.021 | ibrutinib 0.036 | [15] -0.076 | [10] -0.047 | pinometostat -0.056 | [11] 0.028 | [3] -0.03

AUH (UniProt Q13825)
Sequence of UniProt Q13825 (Q13825 whole entry, looked up): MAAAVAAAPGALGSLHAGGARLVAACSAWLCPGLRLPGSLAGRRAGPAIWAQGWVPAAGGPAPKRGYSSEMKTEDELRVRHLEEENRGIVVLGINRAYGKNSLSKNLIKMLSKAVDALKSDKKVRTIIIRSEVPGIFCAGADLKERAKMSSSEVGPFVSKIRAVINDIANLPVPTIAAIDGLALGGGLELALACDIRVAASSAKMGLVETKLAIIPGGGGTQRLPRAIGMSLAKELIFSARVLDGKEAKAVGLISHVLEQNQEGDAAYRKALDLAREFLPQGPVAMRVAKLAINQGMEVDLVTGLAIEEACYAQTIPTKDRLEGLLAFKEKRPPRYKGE
inactive: erlotinib 0.155 | [12] 0.042 | [8] -0.035 | [13] -0.122 | [4] 0.112 | [5] 0.039 | [14] 0.065 | [1] -0.028 | [2] 0.059 | IRAK-1-4 Inhibitor I -0.237 | ibrutinib 0.031 | [15] 0.036 | ralimetinib -0.003 | [10] 0.084 | [6] 0.026 | pinometostat 0.28 | [3] 0.032

AKNA (UniProt Q7Z591)
Sequence of UniProt Q7Z591 (Q7Z591 whole entry, looked up): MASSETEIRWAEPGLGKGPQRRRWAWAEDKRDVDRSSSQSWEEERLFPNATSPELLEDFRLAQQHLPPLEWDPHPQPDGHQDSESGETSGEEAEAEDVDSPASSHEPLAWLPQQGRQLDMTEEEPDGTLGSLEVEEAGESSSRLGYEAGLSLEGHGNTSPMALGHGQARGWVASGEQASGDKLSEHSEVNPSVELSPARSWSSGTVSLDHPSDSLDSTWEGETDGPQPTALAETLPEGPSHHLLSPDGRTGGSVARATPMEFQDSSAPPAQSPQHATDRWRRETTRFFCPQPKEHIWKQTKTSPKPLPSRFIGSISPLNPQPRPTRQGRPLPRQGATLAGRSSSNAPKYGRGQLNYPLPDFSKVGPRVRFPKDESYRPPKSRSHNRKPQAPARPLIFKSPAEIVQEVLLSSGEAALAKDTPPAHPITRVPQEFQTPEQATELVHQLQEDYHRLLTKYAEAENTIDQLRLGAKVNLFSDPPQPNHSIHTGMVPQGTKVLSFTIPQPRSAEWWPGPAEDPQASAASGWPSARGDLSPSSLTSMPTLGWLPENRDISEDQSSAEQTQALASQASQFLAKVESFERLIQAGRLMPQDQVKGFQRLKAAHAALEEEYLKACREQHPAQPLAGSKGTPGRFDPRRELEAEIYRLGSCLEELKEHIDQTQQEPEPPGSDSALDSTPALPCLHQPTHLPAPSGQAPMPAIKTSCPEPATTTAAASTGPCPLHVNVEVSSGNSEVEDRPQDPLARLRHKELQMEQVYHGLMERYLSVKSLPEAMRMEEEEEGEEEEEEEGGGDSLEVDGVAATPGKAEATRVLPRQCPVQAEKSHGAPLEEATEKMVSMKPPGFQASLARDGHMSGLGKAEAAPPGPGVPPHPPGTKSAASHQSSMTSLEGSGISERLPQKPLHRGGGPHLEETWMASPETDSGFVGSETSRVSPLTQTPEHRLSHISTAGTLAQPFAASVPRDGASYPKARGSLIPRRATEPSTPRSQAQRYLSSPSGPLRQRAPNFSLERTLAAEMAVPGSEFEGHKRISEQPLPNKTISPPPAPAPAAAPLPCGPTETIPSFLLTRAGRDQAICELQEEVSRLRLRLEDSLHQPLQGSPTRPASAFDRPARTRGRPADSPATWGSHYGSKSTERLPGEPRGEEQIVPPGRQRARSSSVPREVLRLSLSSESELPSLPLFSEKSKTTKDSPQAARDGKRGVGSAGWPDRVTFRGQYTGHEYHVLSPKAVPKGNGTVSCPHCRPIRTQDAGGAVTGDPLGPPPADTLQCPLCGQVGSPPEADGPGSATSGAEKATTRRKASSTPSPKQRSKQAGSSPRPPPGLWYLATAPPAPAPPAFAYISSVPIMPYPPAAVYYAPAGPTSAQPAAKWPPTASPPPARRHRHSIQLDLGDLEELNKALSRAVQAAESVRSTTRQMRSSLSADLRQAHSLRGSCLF
inactive: erlotinib -0.147 | [8] 0.195
active: [10] -0.659

ACTR3B (UniProt Q9P1U1)
inactive: erlotinib -0.033 | [8] 0.073 | [5] -0.078 | [1] -0.012 | [2] 0.145 | IRAK-1-4 Inhibitor I -0.04 | ralimetinib -0.071 | [10] 0.181 | [6] 0.056 | pinometostat -0.081 | [11] -0.015 | [3] -0.016

ARL4A (UniProt P40617)
Sequence of UniProt P40617 (P40617 whole entry, looked up): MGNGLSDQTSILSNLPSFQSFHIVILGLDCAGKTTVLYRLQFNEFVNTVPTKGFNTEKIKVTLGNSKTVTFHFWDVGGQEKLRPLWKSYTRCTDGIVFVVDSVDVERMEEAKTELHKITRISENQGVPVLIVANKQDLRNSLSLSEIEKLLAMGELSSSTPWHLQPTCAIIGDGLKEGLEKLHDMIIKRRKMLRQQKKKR
inactive: [12] 0.009 | [13] 0.35 | [4] -0.053 | [14] 0.047 | ibrutinib 0.143 | [15] -0.295

ARRDC1 (UniProt Q8N5I2)
Sequence of UniProt Q8N5I2 (Q8N5I2 whole entry, looked up): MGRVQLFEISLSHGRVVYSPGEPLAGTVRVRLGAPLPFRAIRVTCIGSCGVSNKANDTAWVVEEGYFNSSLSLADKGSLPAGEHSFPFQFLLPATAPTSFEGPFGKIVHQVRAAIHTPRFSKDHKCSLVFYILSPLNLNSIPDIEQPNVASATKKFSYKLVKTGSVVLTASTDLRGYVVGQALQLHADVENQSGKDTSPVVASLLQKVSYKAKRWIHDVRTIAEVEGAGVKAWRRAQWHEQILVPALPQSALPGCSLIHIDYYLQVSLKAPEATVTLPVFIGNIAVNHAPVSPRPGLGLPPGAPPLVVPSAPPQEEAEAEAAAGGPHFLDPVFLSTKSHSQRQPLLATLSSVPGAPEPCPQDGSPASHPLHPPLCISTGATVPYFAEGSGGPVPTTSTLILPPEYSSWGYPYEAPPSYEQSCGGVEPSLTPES
inactive: erlotinib -0.079 | [7] -0.075 | [8] 0.038 | [4] -0.05 | [5] 0.042 | [1] -0.03 | [2] -0.066 | ibrutinib 0.062 | ralimetinib 0.076 | [9] 0.102 | [10] -0.07 | [6] 0.094 | [11] -0.075 | [3] 0.045

BRMS1 (UniProt Q9HCU9)
Sequence of UniProt Q9HCU9 (Q9HCU9 whole entry, looked up): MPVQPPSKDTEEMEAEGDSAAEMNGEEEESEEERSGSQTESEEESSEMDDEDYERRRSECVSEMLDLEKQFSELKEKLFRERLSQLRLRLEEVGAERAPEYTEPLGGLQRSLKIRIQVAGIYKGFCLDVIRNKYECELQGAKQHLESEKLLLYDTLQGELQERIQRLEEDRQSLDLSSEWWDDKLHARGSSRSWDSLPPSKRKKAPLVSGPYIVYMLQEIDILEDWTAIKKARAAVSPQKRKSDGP
inactive: [7] 0.075 | [13] 0.09 | [14] -0.041 | [1] 0.024 | [2] 0.119 | [15] 0.055 | [9] -0.002 | [3] -0.014
active: [12] -0.656

ADD3 isoform 2 (UniProt Q9UEY8)
inactive: [12] 0.171 | [7] -0.049 | [13] 0.057 | [5] 0.009 | [14] 0.047 | [1] -0.016 | [2] 0.034 | IRAK-1-4 Inhibitor I 0.008 | [15] -0.433 | ralimetinib -0.015 | [9] 0.005 | [6] 0.009 | pinometostat 0.108 | [3] -0.063

APOH (UniProt P02749)
inactive: erlotinib -0.214 | [12] -0.028 | [8] 0.051 | [13] -0.026 | [4] 0.069 | [5] -0.1 | [14] -0.092 | [1] 0.188 | [2] 0.09 | IRAK-1-4 Inhibitor I 0.13 | ibrutinib 0.155 | [15] 0.211 | ralimetinib -0.131 | [10] -0.067 | [6] 0.119 | pinometostat -0.117 | [11] 0.419 | [3] -0.126

AARSD1 (UniProt Q9BTE6)
Sequence of UniProt Q9BTE6 (Q9BTE6 whole entry, looked up): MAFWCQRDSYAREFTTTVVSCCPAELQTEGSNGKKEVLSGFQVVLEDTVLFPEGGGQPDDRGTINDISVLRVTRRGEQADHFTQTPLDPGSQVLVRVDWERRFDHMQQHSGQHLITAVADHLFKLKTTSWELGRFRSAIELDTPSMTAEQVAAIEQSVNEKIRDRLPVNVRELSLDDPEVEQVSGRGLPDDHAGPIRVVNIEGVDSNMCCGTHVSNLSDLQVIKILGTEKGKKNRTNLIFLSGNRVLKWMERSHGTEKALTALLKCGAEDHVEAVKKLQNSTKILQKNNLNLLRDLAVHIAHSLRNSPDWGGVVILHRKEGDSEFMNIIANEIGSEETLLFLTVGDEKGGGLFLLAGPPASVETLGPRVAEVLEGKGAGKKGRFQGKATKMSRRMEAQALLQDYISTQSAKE
inactive: erlotinib 0.131 | [12] -0.415 | [8] 0.054 | [13] -0.063 | [4] -0.117 | [14] 0.197 | IRAK-1-4 Inhibitor I 0.264 | ibrutinib 0.135 | [15] 0.107 | [10] -0.13 | pinometostat 0.041 | [11] -0.045

ARHGAP4 isoform 2 (UniProt P98171)
inactive: erlotinib 0.042 | [12] -0.338 | [8] 0.033 | [13] 0.121 | [4] -0.209 | [5] -0.016 | [14] -0.061 | [1] -0.117 | [2] 0.015 | ibrutinib 0.026 | [15] -0.051 | ralimetinib 0.161 | [10] -0.067 | [6] -0.005 | [11] -0.179 | [3] 0.062

AASDH (UniProt Q4L235)
inactive: erlotinib 0.113 | [7] 0.037 | [8] 0.048 | [4] 0.158 | [5] 0.003 | [1] -0.058 | [2] 0.034 | IRAK-1-4 Inhibitor I 0.037 | ibrutinib -0.308 | ralimetinib -0.011 | [9] -0.15 | [10] -0.107 | [6] -0.066 | pinometostat 0.038 | [11] -0.017 | [3] -0.184

AZI2 (UniProt Q9H6S1)
inactive: erlotinib -0.039 | [8] -0.211 | [4] 0.009 | [5] -0.012 | [1] -0.025 | [2] 0.04 | ibrutinib 0.046 | ralimetinib -0.241 | [10] -0.126 | [6] -0.09 | [11] -0.018 | [3] 0.022

BRD3 (UniProt Q15059)
inactive: erlotinib -0.282 | [12] -0.072 | [8] 0.061 | [13] -0.021 | [4] 0.071 | [5] 0.128 | [14] 0.059 | [1] -0.163 | [2] -0.024 | IRAK-1-4 Inhibitor I 0.163 | ibrutinib 0.037 | [15] -0.032 | ralimetinib -0.136 | [10] 0.152 | [6] -0.065 | pinometostat 0.143 | [11] 0.026 | [3] 0.162

AUNIP isoform 2 (UniProt Q9H7T9)
inactive: erlotinib -0.023 | [12] 0.066 | [8] 0.297 | [13] 0.083 | [14] 0.027 | [1] 0.041 | [2] 0.066 | [15] -0.219 | [10] -0.134 | [3] -0.141
